Data published in PubChem BioAssay (Tox21).
Records with an inconclusive call do not appear. Calls of active or inactive are those of the source. Unless noted, calls come from the whole dose curve; as a rule, active = well fitted curve in the direction sought with a large enough effect in the repeat runs; inconclusive = weak or mixed curves; inactive = no such curve, though single readings can be large; an effect the other way counts as inactive or inconclusive.

Experiments:
[1] = target: Retinoic acid receptor RXR-alpha (Homo sapiens) (UniProt P19793); assay: qHTS assay to identify small molecule agonists of the RXR signaling pathway (AID 1159527; calls by dose curve; note: nearly all actives have a fitted effect of over 35% in size)
Chain of Retinoic acid receptor RXR-alpha (Homo sapiens) (P19793 whole entry, looked up): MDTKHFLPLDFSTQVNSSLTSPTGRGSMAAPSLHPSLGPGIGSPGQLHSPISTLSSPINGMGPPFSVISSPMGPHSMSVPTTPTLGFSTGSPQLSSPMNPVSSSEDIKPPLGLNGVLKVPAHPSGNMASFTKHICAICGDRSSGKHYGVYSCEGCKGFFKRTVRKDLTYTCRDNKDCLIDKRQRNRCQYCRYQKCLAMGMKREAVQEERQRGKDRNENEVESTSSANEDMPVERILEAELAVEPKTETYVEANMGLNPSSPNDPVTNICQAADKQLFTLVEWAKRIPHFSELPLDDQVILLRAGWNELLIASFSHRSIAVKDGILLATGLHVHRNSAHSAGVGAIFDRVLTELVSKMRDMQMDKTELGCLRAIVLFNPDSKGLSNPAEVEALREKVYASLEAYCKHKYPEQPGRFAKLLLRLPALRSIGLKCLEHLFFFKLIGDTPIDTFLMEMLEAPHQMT
Outline: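 GeneBLAzer RXR-alpha-UAS-bla HEK 293T cells in 2% charcoal-stripped FBS medium were exposed to compounds for 16 hr at 37 C in agonist mode. Beta-lactamase reporter read as 460/530 nm FRET ratio after 2 hr substrate loading.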

[2] = qHTS assay to identify small molecule agonists of the RXR signaling pathway - cell viability counter screen (AID 1159529); note: series mostly up to about 77 µM; nearly all actives have a fitted effect of over 50% in size
Outline: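 RXR-alpha-UAS-bla HEK 293T cells in medium with 2% charcoal-stripped FBS were pre-incubated 5 hr, then compound-treated 16 hr at 37 C. Viability was read by CellTiter-Glo luminescence in the same wells as the beta-lactamase assay, with tetraoctyl ammonium bromide as positive control.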

[3] = qHTS assay to identify small molecule antagonists of the retinoid acid receptor (RAR) signaling pathway - cell viability counter screen (AID 1159551); note: nearly all actives have a fitted effect of over 35% in size
Outline: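 Retinol-stimulated (1 uM final) C3RL4 cells, compound 6 h, 37 C; readout CellTiter-Glo luminescence (ATP) after 30 min RT incubation.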

[4] = qHTS assay to identify small molecule antagonists of the retinoic acid receptor (RAR) signaling pathway (AID 1159552; note: nearly all actives have a fitted effect of over 50% in size)
Outline: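 Retinol signaling pathway inhibitors screened in C3RL4 RARE-luciferase reporter cells seeded overnight at 37 C, then compounds added with 1 uM (final) retinol as pathway substrate. After 6 hr at 37 C, luciferase luminescence read after 30 min at room temperature.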

[5] = qHTS assay to identify small molecule agonists of the retinoic acid receptor (RAR) signaling pathway (AID 1159553)
Outline: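 Reporter readout comes from luciferase under RARE control in C3RL4 cells; compound exposure lasts 6 hr at 37 C in 5% CO2, and luminescence is recorded following a 30 min room-temperature incubation with reagent.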

[6] = qHTS assay to identify small molecule antagonists of the estrogen related receptor (ERR) signaling pathway from Tox21 library - cell viability counter screen (AID 1224834); note: nearly all actives have a fitted effect of over 30% in size
Outline: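 After 17.5 h of compound exposure at 37 C, ERR cells are incubated with CellTiter-Fluor for 30 min and fluorescence intensity serves as the viability measure.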

[7] = target: Luciferin 4-monooxygenase (Photinus pyralis) (UniProt P08659); assay: qHTS assay to identify small molecule inhibitors of firefly luciferase (AID 1224835); note: series mostly up to about 120 µM; nearly all actives have a fitted effect of over 25% in size
Chain of Luciferin 4-monooxygenase (Photinus pyralis) (P08659 whole entry, looked up): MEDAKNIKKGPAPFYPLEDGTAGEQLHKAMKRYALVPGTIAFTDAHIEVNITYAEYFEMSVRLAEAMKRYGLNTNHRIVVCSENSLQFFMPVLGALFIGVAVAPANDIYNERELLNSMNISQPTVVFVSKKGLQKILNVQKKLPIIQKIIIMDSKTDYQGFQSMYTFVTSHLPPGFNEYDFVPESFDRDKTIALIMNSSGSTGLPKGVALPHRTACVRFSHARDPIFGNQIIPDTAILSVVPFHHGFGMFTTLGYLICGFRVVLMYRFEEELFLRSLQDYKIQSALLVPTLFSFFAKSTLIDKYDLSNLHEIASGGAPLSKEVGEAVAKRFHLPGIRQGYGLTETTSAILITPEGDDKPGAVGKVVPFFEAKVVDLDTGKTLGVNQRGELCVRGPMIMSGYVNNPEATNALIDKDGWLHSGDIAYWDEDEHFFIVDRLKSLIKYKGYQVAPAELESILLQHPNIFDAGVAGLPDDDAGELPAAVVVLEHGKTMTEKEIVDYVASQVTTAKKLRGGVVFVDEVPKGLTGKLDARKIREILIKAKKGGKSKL
Outline: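 Inhibition of purified Photinus luciferase is measured by luminescence. Substrate levels (D-luciferin, ATP) sit at their KM values. Each compound is tested in a concentration series.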

[8] = qHTS assay to identify small molecule agonists of the constitutive androstane receptor (CAR) signaling pathway - cell viability counter screen (AID 1224836); note: series mostly up to about 92 µM; nearly all actives have a fitted effect of over 45% in size
Outline: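 HepG2 cells stably carrying hCAR and a CYP2B6-2.2kb reporter; 15-concentration compounds plus PK11195 (final 0.75 uM), 23 hr at 37 C/5% CO2. Viability read by CellTiter-Fluor fluorescence.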

[9] = qHTS assay to identify small molecule antagonists of the constitutive androstane receptor (CAR) signaling pathway - cell viability counter screen (AID 1224837); note: series mostly up to about 92 µM; nearly all actives have a fitted effect of over 45% in size
Outline: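 Counter screen run in HepG2-CYP2B6-hCAR cells: 4 hr settle, compound titration (15 concentrations) with 50 nM CITCO, 23 hr at 37 C/5% CO2, CellTiter-Fluor fluorescence.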

[10] = target: Nuclear receptor subfamily 1 group I member 3 (Homo sapiens) (UniProt Q14994); assay: qHTS assay to identify small molecule antagonists of the constitutive androstane receptor (CAR) signaling pathway (AID 1224838);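 note: HepG2 cells stably expressing hCAR with CYP2B6 luciferase reporter stimulated by CITCO; nearly all actives have a fitted effect of over 40% in size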
Chain of Nuclear receptor subfamily 1 group I member 3 (Homo sapiens) (Q14994 whole entry, looked up): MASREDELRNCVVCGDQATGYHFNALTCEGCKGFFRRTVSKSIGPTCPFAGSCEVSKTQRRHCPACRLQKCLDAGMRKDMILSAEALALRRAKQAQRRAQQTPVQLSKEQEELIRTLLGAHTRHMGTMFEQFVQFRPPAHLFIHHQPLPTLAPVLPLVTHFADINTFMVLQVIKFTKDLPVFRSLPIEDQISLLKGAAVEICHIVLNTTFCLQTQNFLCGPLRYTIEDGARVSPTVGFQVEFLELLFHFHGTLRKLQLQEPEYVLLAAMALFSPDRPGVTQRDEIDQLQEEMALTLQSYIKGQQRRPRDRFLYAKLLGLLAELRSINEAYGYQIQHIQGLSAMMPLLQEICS
Outline: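 Cell line: HepG2 double-stable for hCAR and CYP2B6-2.2kb reporter. Agonist: CITCO, 50 nM final. Compounds: 15 concentrations, 24 h, 37 C. Detection: ONE-Glo luminescence.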

[11] = target: Nuclear receptor subfamily 1 group I member 3 (Homo sapiens) (UniProt Q14994); assay: qHTS assay to identify small molecule agonists of the constitutive androstane receptor (CAR) signaling pathway (AID 1224839);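 note: HepG2 cells stably carrying human CAR and a CYP2B6 luciferase reporter; series mostly up to about 92 µM; nearly all actives have a fitted effect of over 15% in size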
Outline: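 HepG2 cells stably co-transfected with hCAR and a CYP2B6-2.2kb luciferase reporter; compounds at 15 concentrations with 0.75 uM PK11195 present. After 24 hr at 37 C, luciferase read by ONE-Glo luminescence.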

[12] = qHTS assay to identify small molecule antagonists of the estrogen related receptor signaling pathway with the pleiotropic PPARgamma coactivator (PGC) from Tox21 10K library - cell viability counter screen (AID 1224840; active = well fitted cell-killing curve with a large enough effect in the repeat runs, not every such curve was filed as active; note: nearly all actives have a fitted effect of over 40% in size)
Outline: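 Following seeding of 2,000 PGC/ERR cells/well and 6 hours' incubation, test compounds were delivered in DMSO. The plates then sat 17.5 hours at 37 C before a fluorogenic live-cell protease reagent (CellTiter-Fluor) was read after 30 min.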

[13] = target: Thyrotropin receptor (Homo sapiens) (UniProt P16473); assay: qHTS assay to identify small molecule agonists of the thyroid stimulating hormone receptor (TSHR) signaling pathway (AID 1224843; calls by dose curve; note: nearly all actives have a fitted effect of over 45% in size)
Chain of Thyrotropin receptor (Homo sapiens) (P16473 whole entry, looked up): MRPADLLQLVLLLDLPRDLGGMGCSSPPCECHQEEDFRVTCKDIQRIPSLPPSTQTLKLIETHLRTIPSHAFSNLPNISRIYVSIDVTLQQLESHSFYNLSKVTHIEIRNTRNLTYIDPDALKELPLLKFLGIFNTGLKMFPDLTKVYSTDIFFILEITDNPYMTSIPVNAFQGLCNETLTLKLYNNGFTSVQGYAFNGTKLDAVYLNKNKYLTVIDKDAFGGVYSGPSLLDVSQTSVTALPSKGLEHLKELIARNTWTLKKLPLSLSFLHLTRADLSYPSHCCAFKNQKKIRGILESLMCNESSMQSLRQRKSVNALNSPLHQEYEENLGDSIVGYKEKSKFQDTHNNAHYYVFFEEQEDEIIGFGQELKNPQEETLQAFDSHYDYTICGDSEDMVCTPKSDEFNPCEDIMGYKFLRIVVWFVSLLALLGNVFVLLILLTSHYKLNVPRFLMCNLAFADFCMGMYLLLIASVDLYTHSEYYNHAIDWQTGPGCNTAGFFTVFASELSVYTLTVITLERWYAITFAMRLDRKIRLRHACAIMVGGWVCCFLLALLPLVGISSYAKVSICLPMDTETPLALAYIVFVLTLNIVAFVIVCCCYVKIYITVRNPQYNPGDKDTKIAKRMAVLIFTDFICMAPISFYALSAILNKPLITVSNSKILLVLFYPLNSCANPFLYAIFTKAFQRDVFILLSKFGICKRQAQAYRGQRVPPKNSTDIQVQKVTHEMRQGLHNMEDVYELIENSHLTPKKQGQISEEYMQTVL
Outline: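 Screening of the Tox21 10K collection used HEK293 cells engineered with TSHR at 800 cells per well. After a 30-min room-temperature compound exposure, HTRF cAMP reagents were added and fluorescence recorded 1 h later.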

[14] = qHTS assay to identify small molecule agonists of the hypoxia (HIF-1) signaling pathway - cell viability counter screen (AID 1224844; calls by dose curve; note: nearly all actives have a fitted effect of over 50% in size)
Outline: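 Cells (HRE-bla ME-180, 2,000 per well) sat 5 hrs at 37C, got compound for 17 hrs, were read for CCF4-AM FRET, and were finally lysed with CellTiter-Glo for a 30 min room-temperature luminescence read.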

[15] = qHTS assay to identify small molecule agonists of H2AX (AID 1224845; active = well fitted activation curve with a large enough effect in the signal ratio in the repeat runs, not every such curve was filed as active; the % refers to the signal ratio)
Outline: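 Phospho-H2AX Ser139 measured by HTRF (ex 320 nm; em 665 and 620 nm) after 24 hr antibody incubation. Compounds, 15 concentrations, 0.76% DMSO, were applied to CHO-K1 cells for 3hr at 37C before lysis.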

[16] = qHTS assay to identify small molecule agonists of the hypoxia (HIF-1) signaling pathway (AID 1224846; active = well fitted activation curve with a large enough effect in the signal ratio in the repeat runs, not every such curve was filed as active; the % refers to the signal ratio)
Outline: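 A low-serum medium (0.5% dialyzed FBS) holding 2,000 HRE-bla ME-180 cells per well is preincubated for 5 hrs, dosed with compounds by pintool, and kept a further 17 hrs at 37C, 5% CO2 before CCF4-AM FRET detection of beta-lactamase.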

[17] = qHTS assay to identify small molecule agonists of H2AX - cell viability counter screen (AID 1224847; calls by dose curve;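 note: wild-type CHO-K1 cells; top concentration of the series differs between compounds; nearly all actives have a fitted effect of over 30% in size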)
Outline: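 CHO-K1 cells plated overnight at 37C, then exposed 3 h at 37C to compounds at 15 concentrations (0.76% DMSO final). Viability by CellTiter-Glo luminescence after 30 min at room temperature.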

Measured: Potency

CC1(C)Cc2cccc(N)c2O1
inactive: all assays above

O=[N+]([O-])c1c(Cl)cc(Cl)cc1Cl
not listed: [16]
inactive: all other assays above

CCC[C@@H]1C[C@@H](C(=O)N[C@@H]([C@H]2O[C@H](SC)[C@H](O)[C@@H](O)[C@H]2O)[C@@H](C)O)N(C)C1
not listed: [16]
inactive: all other assays above

NCC1(Cc2noc(=O)[nH]2)CCCCC1
inactive: all assays above

COC(=O)CCCCC(=O)O
inactive: all assays above

CC(=O)OC(C)=O
inactive: all assays above

COC(C)(OC)OC
inactive: all assays above

OCC1CCC(CO)CC1 (configuration not stated)
inactive: all assays above

O=C1OCCO1
not listed: [16]
inactive: all other assays above

CCC(C)C(C)=O (configuration not stated)
inactive: all assays above

CCCCCCCCCCOC(C)=O
inactive: all assays above

CCOCCOCC
inactive: all assays above

CCC(=O)Oc1ccc2c(c1)CC[C@@H]1[C@@H]2CC[C@@]2(C)[C@H]1C[C@@H](OC(=O)CC)[C@@H]2OC(=O)CC
not listed: [15]
inactive: all other assays above

CNCCS(=O)(=O)O
not listed: [15] | [16]
inactive: all other assays above

CCCCOC(=O)C(C)O (configuration not stated)
not listed: [10] | [16]
inactive: all other assays above

O=C(O)CSCC(=O)NC1CCSC1=O (configuration not stated)
not listed: [15]
inactive: all other assays above

OCC(O)CN1CCN(c2ccccc2)CC1 (configuration not stated)
not listed: [10] | [16] | [17]
inactive: all other assays above
